Several values for one entry are separate records, joined by “and”; a condition that tells them apart may be missing. Identical values can stand only once. Inconclusive results are not listed. Entries that show only a call come without a potency. Activity calls are given as the source filed them. Unless noted, the call rests on the fitted dose curve; in most records, active means well fitted curve in the direction sought with a large enough effect; inconclusive means small, poorly fitted or top-dose-only effect, or another doubt; inactive means no such curve, though single readings can be large; an effect the other way counts as inactive or inconclusive.
Assays:
[1] = Cell Viability - SH-SY5Y (AID 544); settings: SH-SY5Y neuroblastoma cell viability; viability change, negative = cytotoxic: at 92.2 µM (top of the series); further: nearly all actives have a fitted effect of over 55% in size
How it was run: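 Human neuroblastoma SH-SY5Y cells (1500/well) in complete medium were exposed to compounds for 40 hr at 37 °C; intracellular ATP was then quantified by CellTiter-Glo luminescence after 20 min at room temperature. AC50 came from Hill-equation concentration-response fits.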

[2] = Cellular Toxicity (caspase-3) Jurkat (AID 655); settings: Jurkat caspase-3 activation, luminescence; caspase-3 activation: at 92.2 µM (top of the series), DMSO = 0%, tamoxifen = 100%;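 further: cells exposed to compound for 16 h at 37 °C before reading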
How it was run: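 5000 Jurkat cells/well; compound 16 hr, 37 °C; Caspase-Glo 3/7 added, 20 min RT; luminescence read. Norm: DMSO = 0%, tamoxifen 100 uM = 100%. AC50, Hill model.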

[3] = MultiTox-Fluor Cytotoxicity Assay - LYMP1-003 - Live Cells (AID 962);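 further: cytotoxic hits lower the live-cell protease signal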
How it was run: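 LYMP1-003 human lymphoblastoid cells (2500/well) in complete medium were preincubated 5 hr at 37 C, then exposed to compounds for 16 hr at 37 C. Live-cell protease cleavage of GF-AFC read by fluorescence (Ex/Em 405/510); AC50 from Hill fits.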

[4] = Cell Viability - LYMP1-003 - Assay at 24 hr (AID 963)
How it was run: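 Human lymphoblastoid LYMP1-003 cells (2500/well) were rested 5 hr at 37 C, then exposed to compounds in complete medium for 24 hr at 37 C. Cellular ATP was quantified by CellTiter-Glo luminescence, and AC50 values came from Hill fits of concentration-response data.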

[5] = Cell Viability - LYMP1-003 - Assay at 40 hr (AID 964); further: nearly all actives have a fitted effect of over 60% in size
How it was run: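 Human lymphoblastoid LYMP1-003 cells, 2500/well in complete medium, rested 5 hr at 37 C, then exposed to compounds for 40 hr at 37 C. Viability read as intracellular ATP by CellTiter-Glo luminescence; AC50 from Hill fits of concentration-response data.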

[6] = Cell Viability - LYMP2-003 (AID 965);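 further: cells exposed to compounds for 24 h before reading; nearly all actives have a fitted effect of over 50% in size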
How it was run: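 Seed 2500 lymphoblastoid cells/well; incubate 5 hr, 37 C; add compounds; incubate 24 hr, 37 C; add CellTiter-Glo, 30 min RT; read luminescence. AC50 from Hill fit.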

[7] = Cell Viability - LYMP2-004 (AID 966); further: nearly all actives have a fitted effect of over 65% in size
How it was run: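 Human lymphoblastoid cells (2500/well) in complete medium were treated with compounds for 24 hr at 37 C, then intracellular ATP was measured by CellTiter-Glo luminescence. AC50 values came from Hill-equation fits of concentration-response data.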

[8] = Cell Viability - LYMP2-017 (AID 972); further: nearly all actives have a fitted effect of over 55% in size
How it was run: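 Human lymphoblastoid cells (2500/well) were seeded in complete medium, held 5 hr at 37 C, then exposed to compounds for 24 hr at 37 C. Intracellular ATP was read by CellTiter-Glo luminescence after 30 min at room temperature, with AC50 values from Hill-equation fits.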

[9] = Cell Viability - LYMP2-019 (AID 973); further: nearly all actives have a fitted effect of over 55% in size
How it was run: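 Human lymphoblastoid cells were seeded at 2500 cells/well, preincubated 5 hr at 37 C, then exposed to compounds for 24 hr at 37 C in complete medium. Intracellular ATP was measured by CellTiter-Glo luminescence; AC50 from Hill fits.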

[10] = Cell Viability - LYMP2-025 (AID 976)
How it was run: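 Human lymphoblastoid LYMP2-025 cells (2500/well) were pre-incubated 5 hr at 37 C, then treated with compounds for 24 hr at 37 C in complete medium. Viability was read as intracellular ATP by CellTiter-Glo luminescence; AC50 from Hill fits.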

[11] = Cell Viability - LYMP2-007 (AID 979);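 further: cells exposed to compound for 24 h before reading; nearly all actives have a fitted effect of over 60% in size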
How it was run: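 Human lymphoblastoid cells (2500/well) were plated in complete medium, incubated 5 hr at 37 C, then exposed to compounds for 24 hr at 37 C. Intracellular ATP was read by CellTiter-Glo luminescence after 30 min at room temperature; AC50 from Hill fits.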

[12] = Cell Viability - LYMP2-008 (AID 980); further: nearly all actives have a fitted effect of over 60% in size
How it was run: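 Human lymphoblastoid cells (2500/well) were plated, held 5 hr at 37 C, then exposed to compounds for 24 hr at 37 C in complete medium. Intracellular ATP was read by CellTiter-Glo luminescence; AC50 from Hill-fitted concentration-response.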

[13] = Cell Viability - LYMP2-012 (AID 982);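 further: cellular ATP by luciferase luminescence where a drop means cytotoxicity; cells exposed to compound for one day before reading; nearly all actives have a fitted effect of over 55% in size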
[14] = Cell Viability - LYMP2-014 (AID 983); further: nearly all actives have a fitted effect of over 50% in size
How it was run: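 Human lymphoblastoid cells (2500/well) were pre-incubated 5 hr at 37 C, then exposed to compounds in complete medium for 24 hr at 37 C. Intracellular ATP was read by CellTiter-Glo luminescence after 30 min at room temperature; AC50 from Hill fits.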

[15] = Cell Viability - LYMP2-018 (AID 985);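 further: compound exposure lasted 24 hr at 37 °C; nearly all actives have a fitted effect of over 50% in size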
How it was run: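 Human lymphoblastoid cells (2500/well) were pre-incubated 5 hr at 37 C, then exposed to compounds for 24 hr at 37 C in complete medium. Viability was read as intracellular ATP by CellTiter-Glo luminescence; AC50 values came from Hill-equation fits.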

[16] = Cell Viability - LYMP1-002 - Assay at 40 hr (AID 994); further: nearly all actives have a fitted effect of over 60% in size
How it was run: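 Human lymphoblastoid cells, 2500/well in complete medium, were preincubated 5 hr at 37 C, then exposed to compounds for 40 hr at 37 C. Intracellular ATP was read by CellTiter-Glo luminescence after 30 min at room temperature; AC50 from Hill-equation fits.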

[17] = qHTS assay for small molecule agonists of retinoid X receptor alpha signaling (AID 588544; calls by dose curve); settings: HEK293T RXRa-UAS-bla, beta-lactamase reporter, 18 h; 530 nm emission
[18] = biological target: Retinoic acid receptor RXR-alpha (Homo sapiens) (UniProt P19793); test: as above
Retinoic acid receptor RXR-alpha (Homo sapiens), sequence (P19793 whole entry, looked up): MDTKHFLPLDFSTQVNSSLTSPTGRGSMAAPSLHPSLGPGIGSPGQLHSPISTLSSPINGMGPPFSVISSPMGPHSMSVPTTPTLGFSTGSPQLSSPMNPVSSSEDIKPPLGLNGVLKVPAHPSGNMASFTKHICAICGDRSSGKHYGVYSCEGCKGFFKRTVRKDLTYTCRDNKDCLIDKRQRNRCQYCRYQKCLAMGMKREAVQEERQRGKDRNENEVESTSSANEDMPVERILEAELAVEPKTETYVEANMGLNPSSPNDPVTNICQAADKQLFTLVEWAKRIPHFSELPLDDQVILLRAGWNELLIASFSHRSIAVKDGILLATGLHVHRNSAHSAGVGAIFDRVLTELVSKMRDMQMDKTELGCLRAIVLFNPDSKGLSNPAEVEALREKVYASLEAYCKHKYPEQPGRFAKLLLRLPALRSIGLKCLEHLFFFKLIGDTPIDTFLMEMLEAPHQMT

[19] = qHTS assay for small molecule antagonists of retinoid X receptor alpha signaling (AID 588546); settings: HEK293T RXRa-UAS-bla, beta-lactamase ratio, antagonist mode; measured here: W530 green channel, cytotoxicity proxy;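 further: cells stimulated with 9-cis-retinoic acid as agonist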
How it was run: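 Beta-lactamase reporter inhibition, read as CCF4 fluorescence ratio (ex 405, em 460/530 nm) after 2 h at RT. HEK293T UAS-bla cells, 2500/well, were stimulated with 9-cis-RA at 500 or 100 nM final alongside test compound for 18 h at 37 C.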

[20] = qHTS assay for small molecule antagonists of the retinoid-related orphan receptor gamma (ROR-gamma) signaling pathway - cell viability counter screen (AID 720652; active means well fitted curve in the direction sought with a large enough effect in the repeat runs; an effect the other way counts as inactive or inconclusive;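 further: CHO reporter cells with doxycycline-induced ROR-gamma expression; compound exposure lasted 16 hr before ATP read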)
How it was run: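 Counter screen in CHO cells carrying TET-inducible ROR-gamma and an ROR response element-luciferase reporter; cells plated 5 hr, compound pinned, doxycycline added, then 16 hr at 37 C. Viability read as intracellular ATP by CellTiter-Glo luminescence.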

SMILES	Potency [1]	caspase-3 activation [2]	outcome [3]	outcome [4]	Potency [5]	Potency [6]	Potency [7]	Potency [8]	Potency [9]	Potency [10]	Potency [11]	Potency [12]	Potency [13]	Potency [14]	Potency [15]	Potency [16]	max response [17]	outcome [18]	max response [19]	Potency [20]
O=C(O)CBr	inactive	2.79% (inactive)	inactive	inactive	inactive	inactive	inactive	inactive	inactive	inactive	inactive	inactive	inactive	inactive	inactive	inactive	-13.9%	inactive	-7.96%	inactive
O=C(O)c1cc(Cl)ccc1Cl	inactive	0.232% (inactive)	inactive	inactive	inactive	inactive	inactive	inactive	inactive	inactive	inactive	inactive	inactive	inactive	inactive	inactive	-6.74%	inactive	-9.46%	inactive
N#CCCC#N	inactive	-0.151% (inactive)	inactive	inactive	inactive	inactive	inactive	inactive	inactive	inactive	inactive	inactive	inactive	inactive	inactive	inactive	-20.2%	inactive	-8.53%	inactive
Cc1coc2c1CCC(C)C2 (stereo not given)	inactive	0.203% (inactive)	inactive	inactive	inactive	inactive	inactive	inactive	inactive	inactive	inactive	inactive	inactive	inactive	inactive	inactive	-8.64%	inactive	-8.18%	inactive
CC(C)(C)C(O)(CCc1ccc(Cl)cc1)Cn1cncn1 (stereo not given)	inactive	2.58% (inactive)	inactive	inactive	inactive	inactive	inactive	inactive	inactive	inactive	inactive	inactive	inactive	inactive	inactive	inactive	-9.24% and 6.75%	inactive	3% and 12.6%	inactive
[O-][Cl+]O	inactive	0.134% (inactive)	inactive	inactive	inactive	inactive	inactive	inactive	inactive	inactive	inactive	inactive	inactive	inactive	inactive	inactive	-9.53%	inactive	0.141%	inactive
Oc1cc(Cl)ccc1Cl	inactive	1.27% (inactive)	inactive	inactive	inactive	inactive	inactive	inactive	inactive	inactive	inactive	inactive	inactive	inactive	inactive	inactive	-10.2% and -8.32%	inactive	-4.84% and -5.75%	inactive
C=CCc1cc(OC)c2c(c1)OCO2	inactive	-0.188% (inactive)	inactive	inactive	inactive	inactive	inactive	inactive	inactive	inactive	inactive	inactive	inactive	inactive	inactive	inactive	-17.2%	inactive	-4.92%	inactive
CCC[N+](=O)[O-]	inactive	-1.47% (inactive)	inactive	inactive	inactive	inactive	inactive	inactive	inactive	inactive	inactive	inactive	inactive	inactive	inactive	inactive	-16.6%	inactive	–	inactive
CC1CC(=O)O1 (stereo not given)	inactive	-1.79% (inactive)	inactive	inactive	inactive	inactive	inactive	inactive	inactive	inactive	inactive	inactive	inactive	inactive	inactive	inactive	-12.1%	inactive	-1.73%	inactive
ClC(Br)Br	inactive	0.0387% (inactive)	inactive	inactive	inactive	inactive	inactive	inactive	inactive	inactive	inactive	inactive	inactive	inactive	inactive	inactive	-3.88%	inactive	-8.78%	inactive
CCCCC#N	inactive	0.125% (inactive)	inactive	inactive	inactive	inactive	inactive	inactive	inactive	inactive	inactive	inactive	inactive	inactive	inactive	inactive	2.48%	inactive	-4.26%	inactive
Nc1cc(Cl)ccc1Cl	inactive	0.909% (inactive)	inactive	inactive	inactive	inactive	inactive	inactive	inactive	inactive	inactive	inactive	inactive	inactive	inactive	inactive	-19.1%	inactive	1.78%	inactive
Cc1cccc(N)c1C	inactive	0.961% (inactive)	inactive	inactive	–	inactive	inactive	–	inactive	inactive	inactive	inactive	–	inactive	inactive	–	-3.13%	inactive	-9%	inactive
Cc1ccc(N)cc1Cl	inactive	1.16% (inactive)	inactive	inactive	inactive	inactive	inactive	inactive	inactive	inactive	inactive	inactive	inactive	inactive	inactive	inactive	-18.1%	inactive	-6.83%	inactive
